An excerpt weighted towards active compounds, which were near 27% of everything screened.
CYP2C9 act: CYP2C9 (human) activation | P11712 | recombinant CYP2C9, luciferin-H conversion, luminescence; active compounds read high; factor 1 = untreated enzyme, 0 = blocked | activation factor at 5 µM | 96,000 tested, 1.4% active;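 active = activation factor of 2 or more for CYP2C9 at a 5 µM dose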;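 note: 0 = sulfaphenazole-blocked wells and 1 = vehicle-only wells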
CYP2C19 activ: cytochrome P450 2C19 (human) activation; P33261; recombinant CYP2C19, luciferin-H EGE luminescence; active compounds read high; 0 = fully inhibited enzyme, 1 = untreated enzyme; activation factor at 5 µM; 96,000 tested, under 10 active; AID 1025;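 active = activation factor of at least 2 at 5 µM in the primary screen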;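 note: 0 = wells with 2.5 mM tranylcypromine and 1 = vehicle-only wells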
Target sequence (P33261 whole entry, looked up): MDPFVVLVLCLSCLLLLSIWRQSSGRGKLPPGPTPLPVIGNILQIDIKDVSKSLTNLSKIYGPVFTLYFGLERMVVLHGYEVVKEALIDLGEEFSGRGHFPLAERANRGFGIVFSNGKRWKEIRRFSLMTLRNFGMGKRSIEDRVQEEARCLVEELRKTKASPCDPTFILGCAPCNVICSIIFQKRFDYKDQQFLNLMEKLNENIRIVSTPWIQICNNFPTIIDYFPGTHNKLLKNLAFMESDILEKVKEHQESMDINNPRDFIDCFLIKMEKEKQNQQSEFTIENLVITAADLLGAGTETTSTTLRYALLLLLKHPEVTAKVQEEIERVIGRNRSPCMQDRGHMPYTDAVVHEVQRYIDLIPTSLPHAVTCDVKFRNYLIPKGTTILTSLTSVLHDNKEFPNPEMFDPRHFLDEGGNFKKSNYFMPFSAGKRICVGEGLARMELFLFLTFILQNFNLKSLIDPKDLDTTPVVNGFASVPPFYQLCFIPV
Cav32 inh: human Cav3.2 channel inhibition, primary screen. Cav3.2-expressing cells, Fluo-4 calcium fluorescence FDSS; active compounds read low. 100,000 tested, 4% active. B-score at 10 µM;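 active = single-dose well whose peak fluorescence ratio is a statistical outlier from its plate by either plate-standardised score or position-corrected B-score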
Pyk2 oligo antag: antagonists of human Pyk2 oligomerization. Q14289. Q293 cells, Pyk2 FERM NanoBiT luminescence; active compounds read low. z-score (the deposit names both 25 µM and 10 µM). 99,000 tested, 0.83% active. AID 1347419;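 active = Z-score of -3 or lower, scaled per plate to the spread of control and sample wells; inactive = z-score above -3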;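 note: negative z-score means lost luminescence so less FERM oligomerization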
CYP2C19 inhib: human CYP2C19 inhibition; AID 778; 96,000 tested, 21% active; CYP2C19 Supersomes, luciferin-H EGE luminescence, 30 min; inhibition, % at 5 µM; P33261;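 active = CYP2C19 inhibition above a set limit at 5 µM in the primary screen, cut at about 50% in these data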;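 note: plate controls were negative control wells for no effect and 2.5 mM tranylcypromine positive control for full effect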
CYP2C9 inhib: blocks human cytochrome P450 2C9; CYP2C9 Supersomes, luciferin-H conversion, luminescence; AID 777; inhibition, % at 5 µM; 96,000 tested, 20% active; P11712;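 active = blocking of liver enzyme CYP2C9 beyond about 50% at 5 µM, limit read from the data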
Starred values were filed as active, the others as inactive; · = no result given.

SMILES	CYP2C9 act	CYP2C19 activ	Cav32 inh	Pyk2 oligo antag	CYP2C19 inhib	CYP2C9 inhib
O=C(O)C1CC=CCC1C(=O)Nc1ccccc1 (centres undefined)	0.8	0.8	-0.0209	0.4	15.2	17.6
CN(Cc1ccccc1)S(=O)(=O)c1ccc(S(=O)(=O)N(Cc2ccc(F)cc2)C2CCCC2)cc1	0.4	1.1	-2.51	0.64	-6.4	57.7*
CCOC(=O)CCP(=O)(O)C(O)c1ccc(OC)cc1 (centres undefined)	0.9	1	0.0695	-0.57	-0.4	5.5
COc1ccc(C)cc1N(C(=O)CNC(=O)c1ccco1)C(C(=O)NC1CCCC1)c1cccnc1 (centres undefined)	0.7	0.9	0.188	-0.56	13.3	27.4
CC(C)(C)[C@H]1C=C(C(=O)NC2CC2)O[C@@H](OCc2ccc(CO)cc2)C1	·	·	0.42	·	·	·
Cn1c(SCC(=O)NCc2ccco2)nnc1-c1c[nH]c2ccccc12	0.6	0.5	0.219	·	51.9*	37.5
CCOC(=O)C1CCN(S(=O)(=O)c2cc(Cl)c(C)cc2OC)CC1	1	0	·	-0.05	97.9*	2.8
Cn1c(COc2ccccc2)nnc1SCC(=O)NCc1ccccc1	0.9	0.9	1.1	1.99	8.2	9.3
COc1ccc(C(=O)CN2C(=O)NC3(CCCc4ccccc43)C2=O)cc1OC (centres undefined)	·	·	0.664	-0.88	·	·
CCc1ccc(NC(=O)CN2CCc3ccccc3C2)cc1	0.1	0.1	-3.47	0.07	92.3*	89.8*
COc1ccc(CNC(=O)CCc2c(C)nc3ncnn3c2C)cc1	1.1	1.1	·	-0.27	-11.3	-5.1
Cc1c(C(=O)N2CCCCCC2)nnn1-c1nonc1N	1.1	0.9	-1.1	-0.69	6.6	-9.5
CCn1c(SCC(=O)NC(C)c2ccccc2)nc2ccccc21 (centres undefined)	1.4	0.5	-1.46	-0.65	53.9*	-35.9
COc1cc(-c2cc(OC)c3c(C)oc(C)c3c(=O)c2)ccc1O	0.1	0.6	-2.11	-0.25	42.5	94.3*
CC(C)CC(=O)c1c[nH]c(C(=O)NCCCn2ccnc2)c1	0.2	0.6	0.775	0.57	40.9	82.0*
Cc1ccc(NCCC(=O)c2cccc([N+](=O)[O-])c2)cc1	0.6	0.1	-1.8	-1.25	94.4*	36.3
CC(C)N(O)C(=O)NC(C)(C)C	0.9	1	·	0.12	-3.2	8.4
CC(C)=CCCC1(C)C=Cc2c(c(C)cc3c2[nH]c2cc(O)ccc23)O1 (centres undefined)	·	·	-0.204	·	·	·
CCCc1cc(-c2ccc(O)c(OCC)c2)c(C#N)c(N)n1	0.2	0.1	-0.183	-2.05	90.2*	82.5*
COc1ccc(CCn2c(=S)[nH]c3cc(C(=O)NCc4ccco4)ccc3c2=O)cc1OC	0.4	0.6	·	-2.76	42.4	59.8*
Cn1c(C(=O)N2CCc3ccccc3C2)cc2c(=O)n3ccccc3nc21	0.5	0.3	-0.00587	-0.93	65.8*	49.1
O=Cc1nc(-c2ccccc2Cl)n2ccccc12	2.2*	0.7	0.455	0.23	34.9	-120.5
Cc1ccc2c(CN3CCN(S(=O)(=O)c4ccc5c(c4)OCCO5)CC3)cc(=O)oc2c1C	0.3	0.3	-2.02	-1.95	71.3*	70.3*
COc1cccc(-c2nnc(SCc3nc4ccccc4s3)n2C)c1	0.7	0.2	0.0518	0	81.3*	28.7
O=C(Nc1cnc2ccccc2c1)c1ccncc1	0.3	0.1	0.635	·	85.9*	70.5*
SMILES	CYP2C9 act	CYP2C19 activ	Cav32 inh	Pyk2 oligo antag	CYP2C19 inhib	CYP2C9 inhib
COc1ccccc1CNC(=O)CSc1nc(-c2ccccc2)cn1N	0.1	0.1	0.683	0.34	93.3*	86.7*
COC(=O)c1sccc1-n1cccc1C(=O)C(=O)N1CCCC1	1	0.7	0.0765	-0.21	33.4	-3.6
CC1Cc2nc(SCC(=O)Nc3ccc4c(c3)OCO4)n(-c3ccc(F)cc3)c(=O)c2S1 (centres undefined)	·	·	0.622	·	·	·
O=C(CCC1CCCCC1)N1CCN(Cc2ccc3c(c2)OCO3)CC1	0.1	0.1	-1.13	-0.49	91.4*	86.8*
Cc1c(N=Cc2nc3ccccc3[nH]2)c(=O)n(-c2ccccc2)n1C	0.9	0.9	0.412	0.63	8.8	6.2
CC/C(=C\C(=O)c1ccncc1)Nc1ccc(Br)cc1	0.1	0	-1.08	-0.55	99.3*	89.2*
CCCCNC(=O)NS(=O)(=O)c1ccc(NS(=O)(=O)c2ccccc2)cc1	0.4	1	0.0247	0.52	-1.8	55.4*
COc1ccc(OC)c(NC(=O)CSc2nnc(Cn3nnc4ccccc43)n2C)c1	1	0.9	0.0302	0.23	9.3	-4.5
Cn1c(SCC(=O)NCCN2C(=O)CSC2=O)nc2ccccc2c1=O	0.9	0.5	0.955	0.85	45.6	11.9
COc1ccccc1CC(=O)N1CCN(c2cccc(C(F)(F)F)c2)CC1	2*	0.3	-4.78*	0.35	72.3*	-104.2
Cc1cc(C)nc(NC(=O)C(C)C)n1	0.8	1	0.472	-0.12	-0.8	15.5
c1ccc(-c2n[nH]c(-c3ccccn3)n2)nc1	0.9	0.3	-0.07	-0.27	67.2*	13.8
COc1ccc(N(CC(=O)NCc2ccco2)S(=O)(=O)c2ccc(OC)c(OC)c2)cc1	0.5	0	0.914	-0.36	100.2*	45.3
COc1ccc(CCN2C(=O)C(O)=C(C(C)=O)C2c2ccccc2OC)cc1OC (centres undefined)	1.2	1.1	1.31	0.19	-14.6	-23.5
Cc1ccc(S(=O)(=O)N2c3ccccc3NC(=O)CC2C)cc1 (centres undefined)	1	1	-0.174	0.89	3.4	3.8
CCOC(=O)C1C(=O)NC(SCC(=O)OC)=C(C#N)C1c1ccccc1OCC (centres undefined)	0.7	0.3	-0.14	0.08	67.5*	27.0
O=C(Nc1nnc(C2CCCC2)s1)C1CCC1	0.4	0.7	-0.00438	0.19	33.3	55.7*
CN(C)C(CNC(=O)CN1C(=O)NC2(CCc3ccccc32)C1=O)c1ccco1 (centres undefined)	0.8	1.1	-0.599	0.63	-9.5	17.5
Cc1cccc(NC(=O)CCc2ccc(C)o2)c1	0.8	0.1	0.544	0.14	90.4*	19.3
CCOC(=O)C1=C(C)N(C)C(C)=C(C(=O)OCC)C1c1ccccc1	·	·	-2.07	-2.32	·	·
O=C(Cc1ccccc1)NCC(=O)OCC(=O)c1cccs1	0.8	1	0.78	-0.16	3.3	18.5
CC(=O)N1CCc2cc(S(=O)(=O)Nc3cccc(C(F)(F)F)c3)ccc21	0.3	0	-1.35	-1.75	95.3*	71.0*
O=S(=O)(Nc1ccc(Cc2ccncc2)cc1)N1CCCC1	0	0	0.46	-0.29	100.0*	97.1*

Screens from PubChem.
